Among the data in PubChem BioAssay AID1259240 (Keith Lab, Institute of Cancer Science, University of …, 2017) are fold change and outcome values, retold here.

Unmarked numbers belong to inactive results. Calls of active or inactive are those of the source. Rule as the data show it: active = fold change mostly below about -2 (no sharp cut-off); inactive = mostly above about -1.8.

The nature of the test: modulation of TERT promoter-driven luciferase – cell-based, luciferase reporter, human, primary screen (AID 1259240). The following applies: A2780 TERT promoter luciferase reporter, 16 h; at 20 µM, fold versus average of vehicle-only wells.
On to `COc1ccc(CCn2c(=O)c3cccnc3n(CC#N)c2=O)cc1OC`, for which the fold change is 1.04.

For the compound `CCN(CC)C(=O)c1sc(N2C(=O)Nc3ccccc3N2O)c(C(=O)OC)c1C`, the fold change is 1.14.

For `CC(C)Cc1nnc(NC(=O)CSc2ncn[nH]2)s1`, the fold change was -1.25.

Take `CC1=CSC2=NC(=O)/C(=C\c3coc4ccccc4c3=O)C(=N)N12`: the fold change was -1.1.

In the case of `CCC(CC)c1nnc(NC(=O)Cn2cnc3c2c(=O)n(C)c(=O)n3C)s1`, the fold change is -1.36.

For the compound `CCOC(=O)N1CCC(Nc2c(NC3CCC(C)CC3)c(=O)c2=O)CC1` (centres undefined), the fold change is 1.1.

`O=C(CN1C(=O)c2ccccc2S1(=O)=O)N1CCN(c2cccc(Cl)c2)CC1`: the fold change was -1.25.

Take `O=c1/c(=C/c2ccc(F)cc2)sc2nc(-c3ccco3)nn12`: the fold change is -1.22.

In the case of `COc1cc(-c2nc3sccn3c2Nc2ccc(OC)c(OC)c2)ccc1O`, the fold change was -1.31.

For `COc1ccc(Nc2c(-c3ccc(N4CCOCC4)cc3)nc3ncccn23)cc1OC`, the fold change was -1.26.

As to `O=C(O)CN1C(=O)/C(=C/c2ccc(SCc3ccco3)o2)SC1=S`, the fold change was -1.49.

For `CCOP(=O)(OCC)C(Nc1ccccn1)c1ccc(F)cc1` (centres undefined), the fold change was -1.13.

On to `CC1CCC(NS(=O)(=O)c2cccc3cccnc23)CC1` (centres undefined), for which the fold change is -2.05 (active).

Take `COC(=O)CN1C(=O)C(O)(CC(=O)c2ccc(Br)cc2)c2ccccc21` (centres undefined): the fold change is -1.49.

In the case of `Cc1ccc(-c2nc3cnccn3c2Nc2ccccc2C)o1`, the fold change is -1.64.

As to `Cc1ccc(-n2c(-c3ccco3)nc3c(cnn3-c3ccccc3C)c2=O)cc1F`, the fold change is -1.09.

In the case of `COc1ccccc1C(=O)[C@H]1C(=O)N[C@@]2(C)C[C@@H]1c1cccc(OC)c1O2`, the fold change was -1.16.

As to `CC(C)CCNC(=O)Cn1c(=O)oc2cc(S(=O)(=O)N3CCc4ccccc43)ccc21`, the fold change was 1.17.

Regarding `CCOC(=O)C1CCN(c2c(N3CCN(CC)CC3)c(=O)c2=O)CC1`, the fold change is 1.21.

For `COc1ccc(C2CC(c3cccs3)=NN2C(=O)CSc2ncnc3ccccc23)cc1` (centres undefined), the fold change is 1.14.

For `Cc1[nH]n(-c2nc3ccccc3[nH]2)c(=O)c1C=Nc1ccc(F)cc1`, the result was inactive.

As to `CCNc1nc2c(c(=O)n(C)c(=O)n2C)n1Cc1ccc(Cl)cc1`, the fold change was 1.15.

In the case of `CCOC(=O)C1CCCN(c2c(NCCCN3CC(C)CC(C)C3)c(=O)c2=O)C1` (centres undefined), the fold change is -1.02.

On to `CN(C)S(=O)(=O)N(CC(=O)Nc1ccccc1F)c1ccccc1`, for which the fold change is -1.38.

In the case of `COc1ccc(S(=O)(=O)NC(C)(C)C)cc1-c1nnc2c3ccccc3c(C)nn12`, the fold change was -1.62.

`CN1CCN(C(=O)c2ccc3c(Cl)c4c(nc3c2)CCC4)CC1`: the fold change is 1.03.

Take `CC1CN(C2=NC(=O)/C(=C/c3ccccc3Br)S2)CC(C)O1` (centres undefined): the fold change is -1.41.

`O=C(Nc1cnn(Cc2ccc(F)cc2)c1)c1cc(C2CC2)on1`: the fold change was -1.17.

For `COc1cc(NC(=O)Nc2ccc3snnc3c2)cc(OC)c1OC`, the fold change is -1.49.

`CC1(C)CNC(=O)c2sc(NC(=O)CN3CCOCC3)nc2C1`: the fold change is -1.75.

With `COc1cc2c(c(OC)c1)C(c1cccc3ccccc13)CC(=O)N2` (centres undefined), the fold change is -1.05.

In the case of `Cc1ccc(N2CN=c3s/c(=C4\C(=O)Nc5ccccc54)c(=O)n3C2)cc1`, the fold change was -1.33.

Take `Cc1ccc2c(C)nc(NC3=NCN(CC4CCCO4)CN3)nc2c1` (centres undefined): the fold change is -1.73.

Regarding `Cc1cc(C(=O)O)ccc1-n1c(C)cc(C=C2C(=O)c3ccccc3C2=O)c1C`, the fold change is -2.23 (active).

Consider `CCOC(=O)N1CCN(c2nc3ccccc3n3cnnc23)CC1`, for which the fold change is 1.59.

In the case of `CCC(=O)OCCNc1cc(N2CCCC2)c2noc3c2c1C(=O)c1ccccc1-3`, the fold change was 2.08 (active).

Regarding `O=C(Cn1c(=O)n(CC(=O)NC2CCCC2)c(=O)c2ccccc21)Nc1cccc(F)c1`, the fold change is 1.16.

For the compound `CCOC(=O)c1c(C)n(C)c2ccc(OCC(O)Cn3nc(C)cc3C)cc12` (centres undefined), the fold change is -2.1 (active).

In the case of `CCOC(=O)N1CCC(Nc2c(N3CCN(c4ccccc4)CC3)c(=O)c2=O)CC1`, the fold change is -1.05.
